The text below walks through data of PubChem BioAssay.

One assay concerns the target Albumin (Bos taurus) (UniProt P02769). The experiment in a line: bovine serum albumin binders on microarray, profiling panel, artefact control for SMM control protein annotation, biochemical, small-molecule microarray, Alexa647 label, 635/667 nm fluorescence (AID 1118).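 Note: score merges 667 nm emission intensity and signal-to-noise per printed compound spot.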 The settings on record: BSA-A647 binding, fluorescence 635 nm, higher = more signal.
Assay [1] is described as follows: small-molecule microarray binders of probe aXIP, primary screen, biochemical, NeuroSMM set, 635/667 nm fluorescence (AID 1119).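 Note: probe is the protein aXip251-270 applied at 1 µg/mL to compound-printed slides; binding of probe to printed compounds measured as 667 nm fluorescence plus signal to noise.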 As to conditions: higher = more signal, called active from +8 up or from −8 down.
A short description of assay [2]: small-molecule binders of probe aNOTCH3, primary screen, biochemical, small-molecule microarray, 635/667 nm fluorescence (AID 1120).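 Note: probe is a biotin-tagged antibody raised against NOTCH3 rather than NOTCH3 protein; score merges spot fluorescence near 667 nm with spot signal to noise.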 The settings on record: higher = more signal.
The nature of assay [3]: small-molecule binders of probe aNOTCH2, primary screen, biochemical, small-molecule microarray, 635/667 nm fluorescence (AID 1121).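 Note: score merges feature fluorescence read at 667 nm with its signal to noise.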 The settings on record: higher = more signal.
Assay [4] addresses Carbonic anhydrase 2 (Homo sapiens) (UniProt P00918). The experiment in a line: CAII small-molecule binders, profiling panel, biochemical, small-molecule microarray, Alexa647-labelled CAII (AID 1122). As to conditions: CAII-A647 binding fluorescence, higher = more signal.
Assay [5] can be described thus: COS7 lysate on small-molecule microarray, probe aHis, 635 nm (AID 1123).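 Note: z-score combines 667nm fluorescence intensity with signal-to-noise per printed compound spot.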 The settings on record: COS7 cell lysate, fluorescence, higher = more signal.
Assay [6] in a line: compound binding in COS7 lysate, probe aLAP1, primary screen, cell lysate, small-molecule microarray (AID 1124).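 Note: lysate comes from COS7 cells expressing LAP1 and is applied at 0.3 µg/mL; score merges spot fluorescence near 667 nm with signal-to-noise over triplicate slides.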 As to conditions: probe aLAP1, fluorescence, higher = more signal.
Another assay concerns Sam68 (KHDRBS1). The experiment in a line: Sam68 small-molecule binders, primary screen, biochemical, small-molecule microarray, 635 nm fluorescence (AID 1125).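 Note: score merges 667 nm channel intensity with signal to noise over triplicate slides.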 The settings on record: small-molecule microarray binding, higher = more signal.
Assay [7] concerns Chordin-like protein 2 (CHRDL2). Briefly: CHRDL2 small-molecule binders, primary screen, biochemical, small-molecule microarray, 635 nm fluorescence (AID 1126).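 Note: printed compound slides probed with Chrdl2 protein at 4 µg/mL for 1 h at 4 C; score merges 667 nm emission intensity with signal to noise over three replicate slides.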 As to conditions: small-molecule microarray binding, fluorescence 635 nm; higher = more signal.
The target in assay [8] is Concanavalin-A (Canavalia ensiformis) (UniProt P02866). Briefly: ConA small-molecule binders, primary screen, artefact control for SMM control protein annotation, biochemical, small-molecule microarray, Alexa647 label, 635 nm (AID 1127).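 Note: z combines 667 nm emission intensity with signal-to-noise across three replicate slides.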 As to conditions: ConA-A647 binding fluorescence, higher = more signal.
Assay [9] can be described thus: anti-His antibody binders, primary screen, artefact control for SMM control protein annotation, biochemical, small-molecule microarray, 635 nm fluorescence (AID 1128).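 Note: score merges feature fluorescence with signal-to-noise for each printed compound spot.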 The settings on record: anti-His Alexa647 antibody binding, higher = more signal.
In assay [10] the test system is Human papillomavirus type 1a E7 protein (residues 1-88). Briefly: HPV1a E7 small-molecule binders, primary screen, biochemical, small-molecule microarray, residues 1-88, 635 nm (AID 1129). The settings on record: small-molecule microarray binding, fluorescence 635 nm; higher = more signal.
In assay [11] the target is Focal adhesion kinase 1 (Homo sapiens) (UniProt Q05397). The experiment in a line: small-molecule microarray binders of FAK, primary screen, biochemical, 635/667 nm fluorescence, BSA, DTT (AID 1130).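 Note: composite of spot emission at 667 nm and signal to noise over triplicate slides.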 The settings on record: PTK2 binding, 635 nm fluorescence, higher = more signal.
In assay [12] the test system is Fibrinogen (Alexa647-labelled). Briefly: fibrinogen binders on compound microarrays, profiling panel, artefact control for SMM control-protein annotation, biochemical, small-molecule microarray, 635/667 nm fluorescence (AID 1131).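 Note: z-score merges 667 nm fluorescence with per-spot signal-to-noise over triplicate slides.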 As to conditions: fibrinogen-A647 binding fluorescence, higher = more signal.
For assay [13], the target named is Follistatin (Homo sapiens) (UniProt P19883). The experiment in a line: follistatin binders on small-molecule microarrays, primary screen, biochemical, small-molecule microarray, 635/667 nm fluorescence (AID 1132). As to conditions: FST binding, 635 nm fluorescence, higher = more signal.
Assay [14] has as its target Fibroblast growth factor 2 (Homo sapiens) (UniProt P09038). The experiment in a line: FGF2 binders on small-molecule microarrays, primary screen, biochemical, small-molecule microarray, 635/667 nm fluorescence (AID 1133). The settings on record: small-molecule microarray binding, FGF2, fluorescence 635/667; higher = more signal.
Assay [15] in a line: mitochondrial membrane potential change in A549 cells, profiling panel, cell-based, JC-1 fluorescence, basal, 24 h, 100 nL (AID 1138).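 Note: A549 lung adenocarcinoma cells under basal conditions with no added stimulus; test concentration not given here.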 The settings on record: higher = more signal.
A further assay concerns Lefty1. Briefly: Lefty1 binders on small-molecule microarrays, primary screen, biochemical, small-molecule microarray, 635/667 nm fluorescence (AID 1139). The settings on record: small-molecule microarray binding, fluorescence 635/667; higher = more signal.
Assay [16] concerns wheat germ agglutinin (Triticum aestivum), Alexa647-labelled. Briefly: wheat germ agglutinin binders on compound microarrays, profiling panel, artefact control for SMM control-protein annotation, biochemical, small-molecule microarray, 635/667 nm fluorescence (AID 1140).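 Note: score merges 667 nm feature emission with signal to noise over triplicate slides.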 The settings on record: WGA-A647 binding, 635 nm fluorescence, higher = more signal.
The target of assay [17] is Luciferin 4-monooxygenase (Photinus pyralis) (UniProt P08659). Briefly: firefly luciferase enzyme inhibitors, primary screen, biochemical, luminescence, purified enzyme, 2006 set (AID 1141).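 Note: cell-free assay with purified firefly luciferase at 100 ng per well in PBS; test concentration not given here.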 The settings on record: SteadyGlo luminescence, 30 min, higher = more signal, called active from +8 up or from −8 down.

Molecules are shown by their SMILES. The source made the active and inactive calls.

Follistatin (Homo sapiens), sequence (P19883 whole entry, looked up): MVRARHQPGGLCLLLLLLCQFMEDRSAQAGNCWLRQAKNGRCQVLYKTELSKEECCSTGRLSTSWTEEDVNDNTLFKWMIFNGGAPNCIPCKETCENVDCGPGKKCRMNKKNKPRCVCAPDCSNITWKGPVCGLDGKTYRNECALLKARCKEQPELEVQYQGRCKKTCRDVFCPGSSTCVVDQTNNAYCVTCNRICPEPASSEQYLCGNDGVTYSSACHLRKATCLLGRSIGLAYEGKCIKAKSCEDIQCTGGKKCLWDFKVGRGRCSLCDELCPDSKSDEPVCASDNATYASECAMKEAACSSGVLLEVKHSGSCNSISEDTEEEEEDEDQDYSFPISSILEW
Focal adhesion kinase 1 (Homo sapiens), sequence (Q05397 whole entry, looked up): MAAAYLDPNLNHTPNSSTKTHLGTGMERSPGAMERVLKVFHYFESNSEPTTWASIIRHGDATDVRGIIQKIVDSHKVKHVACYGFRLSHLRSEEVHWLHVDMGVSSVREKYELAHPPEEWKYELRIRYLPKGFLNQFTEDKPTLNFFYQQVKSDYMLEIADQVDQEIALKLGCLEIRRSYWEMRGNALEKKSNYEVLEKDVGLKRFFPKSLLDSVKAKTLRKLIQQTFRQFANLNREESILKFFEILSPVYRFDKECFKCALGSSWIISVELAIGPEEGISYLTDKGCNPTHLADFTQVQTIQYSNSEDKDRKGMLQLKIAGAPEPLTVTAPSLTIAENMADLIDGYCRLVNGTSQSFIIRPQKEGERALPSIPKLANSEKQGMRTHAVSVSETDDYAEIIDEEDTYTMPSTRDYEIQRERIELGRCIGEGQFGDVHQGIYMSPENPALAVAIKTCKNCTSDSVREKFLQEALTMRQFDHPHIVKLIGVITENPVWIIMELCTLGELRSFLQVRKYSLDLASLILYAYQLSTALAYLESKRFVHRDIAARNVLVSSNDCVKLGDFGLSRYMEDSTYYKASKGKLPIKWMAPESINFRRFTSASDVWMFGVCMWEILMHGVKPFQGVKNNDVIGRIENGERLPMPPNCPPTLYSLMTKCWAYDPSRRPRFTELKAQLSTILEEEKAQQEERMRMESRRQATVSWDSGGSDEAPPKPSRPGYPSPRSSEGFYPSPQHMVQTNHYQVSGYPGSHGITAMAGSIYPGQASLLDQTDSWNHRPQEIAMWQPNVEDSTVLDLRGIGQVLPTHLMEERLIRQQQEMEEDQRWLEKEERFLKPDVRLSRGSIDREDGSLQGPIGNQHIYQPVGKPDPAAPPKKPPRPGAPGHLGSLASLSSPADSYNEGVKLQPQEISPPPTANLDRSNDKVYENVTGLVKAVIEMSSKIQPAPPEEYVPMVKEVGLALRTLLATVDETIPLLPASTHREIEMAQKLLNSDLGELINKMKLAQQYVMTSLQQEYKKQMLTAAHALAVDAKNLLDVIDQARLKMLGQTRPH
Fibroblast growth factor 2 (Homo sapiens), sequence (P09038 whole entry, looked up): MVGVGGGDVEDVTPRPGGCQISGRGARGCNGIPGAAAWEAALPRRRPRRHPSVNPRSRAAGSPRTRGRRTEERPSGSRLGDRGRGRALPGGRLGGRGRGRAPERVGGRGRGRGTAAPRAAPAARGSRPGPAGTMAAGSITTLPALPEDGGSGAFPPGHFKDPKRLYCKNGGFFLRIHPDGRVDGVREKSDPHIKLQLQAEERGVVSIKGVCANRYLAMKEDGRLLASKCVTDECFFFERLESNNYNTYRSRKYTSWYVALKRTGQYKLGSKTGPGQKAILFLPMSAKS
Luciferin 4-monooxygenase (Photinus pyralis), sequence (P08659 whole entry, looked up): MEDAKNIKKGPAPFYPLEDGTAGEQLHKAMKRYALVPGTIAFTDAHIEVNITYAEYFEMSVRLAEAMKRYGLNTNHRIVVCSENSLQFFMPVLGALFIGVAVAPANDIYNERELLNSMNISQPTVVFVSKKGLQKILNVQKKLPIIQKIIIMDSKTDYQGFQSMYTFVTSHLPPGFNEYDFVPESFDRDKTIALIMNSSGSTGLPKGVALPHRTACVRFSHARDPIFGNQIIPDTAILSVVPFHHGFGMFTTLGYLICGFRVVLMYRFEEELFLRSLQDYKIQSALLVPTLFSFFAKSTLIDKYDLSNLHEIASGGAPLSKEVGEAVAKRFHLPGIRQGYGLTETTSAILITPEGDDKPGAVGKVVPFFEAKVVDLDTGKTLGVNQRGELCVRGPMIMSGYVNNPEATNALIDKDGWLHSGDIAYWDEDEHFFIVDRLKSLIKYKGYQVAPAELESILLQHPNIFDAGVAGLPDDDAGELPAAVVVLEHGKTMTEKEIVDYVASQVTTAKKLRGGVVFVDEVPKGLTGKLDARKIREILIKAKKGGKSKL
Albumin (Bos taurus), sequence (P02769 whole entry, looked up): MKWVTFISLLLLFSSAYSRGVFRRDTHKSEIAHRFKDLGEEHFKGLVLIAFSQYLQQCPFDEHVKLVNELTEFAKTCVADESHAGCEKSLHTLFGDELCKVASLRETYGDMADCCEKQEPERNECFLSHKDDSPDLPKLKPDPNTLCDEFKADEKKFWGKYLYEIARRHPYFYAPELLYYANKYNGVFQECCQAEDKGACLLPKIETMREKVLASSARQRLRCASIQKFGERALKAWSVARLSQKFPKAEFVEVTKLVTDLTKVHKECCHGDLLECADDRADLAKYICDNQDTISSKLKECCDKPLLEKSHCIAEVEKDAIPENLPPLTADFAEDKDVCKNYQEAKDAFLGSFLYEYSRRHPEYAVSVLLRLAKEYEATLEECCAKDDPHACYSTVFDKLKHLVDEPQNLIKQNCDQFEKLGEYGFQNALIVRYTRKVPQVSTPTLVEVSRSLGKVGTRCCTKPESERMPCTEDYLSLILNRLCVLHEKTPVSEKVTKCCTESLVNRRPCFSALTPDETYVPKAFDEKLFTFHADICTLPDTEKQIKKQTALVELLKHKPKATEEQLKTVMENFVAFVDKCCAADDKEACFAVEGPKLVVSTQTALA
Concanavalin-A (Canavalia ensiformis), sequence (P02866 whole entry, looked up): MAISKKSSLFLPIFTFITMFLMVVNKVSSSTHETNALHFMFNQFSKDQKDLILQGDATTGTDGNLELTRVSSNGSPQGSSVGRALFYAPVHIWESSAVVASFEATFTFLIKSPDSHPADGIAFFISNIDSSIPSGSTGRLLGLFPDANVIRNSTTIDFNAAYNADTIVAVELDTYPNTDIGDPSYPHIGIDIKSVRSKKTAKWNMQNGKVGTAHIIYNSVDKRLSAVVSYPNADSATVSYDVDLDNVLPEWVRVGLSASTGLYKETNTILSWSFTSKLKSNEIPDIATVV

Regarding `CCN1C(C)=C(C(=O)OC)[C@@H](c2ccccc2)N2C(=O)[C@@]3(C(=O)OC)O[C@@]12[C@@H]1C(=O)N(C)C(=O)[C@@H]13`, the composite z-score in the assay with Albumin (Bos taurus) was 0.216; in assay [2] it was 0.19; in assay [3], -0.141; in assay [4], 0.752; in assay [5], 0.32; in [6] it was 0.164. The composite z-score with Sam68 (KHDRBS1) is 0.686; in assay [7], 1.01; in assay [8], 0.418; in [9], 1.65; in [10], 0.812; in assay [11] it was -0.23. Moreover, the composite z-score in [12] amounted to 0.819; in assay [13], 0.968; in assay [14], 0.916; in the assay on Lefty1, 0.819; in assay [16], 1.12. For the same compound, the composite Z-score in assay [1] is 0.0523 (inactive). Moreover, the z-score in assay [15] is 0.842; in assay [17], -0.701 (inactive).
For the compound `O=C1c2ccccc2[C@@]2(Cc3ccccc3N(CC(F)(F)F)C2=O)[C@H](c2ccc(CO)cc2)N1C1CCCCC1`, the composite z-score with Albumin (Bos taurus) was -0.976; in [2], 0.157; in [3], -0.122; in assay [4] it was 0.807; in assay [5] it was 0.31; in [6] it was 0.48. Further, the composite z-score was 0.588 with Sam68 (KHDRBS1); 0.759 in [7]; 0.709 in assay [8]; -0.194 in assay [9]; -0.07 in assay [10]; -0.103 in assay [11]. Besides, the composite z-score in assay [12] is -0.243; in [13], 1.06; in [14] it was 1.06; in the assay with Lefty1, 0.531; in [16], -0.643. Further, the composite Z-score in assay [1] is -0.336 (inactive). Further, the values for the z-score in assay [15] and in [17] were 0.835 and -0.637 (inactive), respectively.
For the compound `COCCOC(=O)N1C(=O)[C@@]2(c3cc(C#CCC(C(=O)OC)C(=O)OC)ccc31)[C@H](C(=O)N1CCN(c3ncccn3)CC1)[C@H]1C(=O)O[C@H](c3ccccc3)[C@H](c3ccccc3)N1[C@@H]2c1ccc(O)cc1`, the composite z-score was 0.752 with Albumin (Bos taurus); -0.0343 in [2]; -0.0956 in assay [3]; 0.55 in assay [4]; 1.48 in assay [5]; 0.695 in [6]. Moreover, the composite z-score with Sam68 (KHDRBS1) is 1.3; in assay [7], -0.358; in [8], 1.01; in assay [9], 1.55; in [10], 1.19; in assay [11], 0.89. Besides, the composite z-score in assay [12] was found to be 0.65; in assay [13] it was 0.51; in [14], 0.393; in the assay on Lefty1, 0.72; in [16], 1.07. In assay [1], the composite Z-score was 0.394 (inactive). The z-score was 1.95 in assay [15] and -1 (inactive) in assay [17].
For `O=C1O[C@H](c2ccccc2)[C@H](c2ccccc2)N2[C@H]1[C@@H](C(=O)NC[C@H](O)c1ccccc1)[C@]1(C(=O)Nc3ccc(C#CC4(O)CCCCCC4)cc31)[C@H]2c1ccc(OCCO)cc1`, the composite z-score is 0.579 with Albumin (Bos taurus); 0.108 in assay [2]; -0.109 in [3]; 0.603 in [4]; 1.92 in assay [5]; -0.0049 in [6]. For the same compound, the composite z-score is 1.31 with Sam68 (KHDRBS1); 0.088 in assay [7]; 1.16 in assay [8]; 2.52 in [9]; 1.2 in assay [10]; 0.285 in assay [11]. Moreover, the composite z-score in assay [12] is 0.641; in assay [13] it was 1.06; in [14], 1.04; in the assay with Lefty1 it was -0.0254; in assay [16] it was 0.959. The composite Z-score in [1] is 0.248 (inactive). The z-score in assay [15] was -1.2; in [17], -1.23 (inactive).
`CO[C@H]1COC(=O)[C@H](C)NC(=O)CC=C[C@@H](C)[C@H](NS(=O)(=O)c2ccc(C)cc2)COC(=O)CC=C[C@@H]1C`: the composite z-score with Albumin (Bos taurus) is -0.524; in assay [2], -0.152; in assay [3], -0.146; in assay [4] it was 0.651; in [5] it was -0.616; in assay [6], -0.177. In addition, the composite z-score was -1.03 with Sam68 (KHDRBS1); 1.41 in assay [7]; -0.206 in [8]; -0.0701 in assay [9]; -0.64 in assay [10]; -0.522 in assay [11]. The composite z-score in assay [12] was -1.3; in assay [13], 1.28; in assay [14] it was 0.708; in the assay with Lefty1 it was 1.35; in assay [16], -0.955. The composite Z-score in assay [1] is 0.0426 (inactive). In addition, the results for the z-score in [15] and in assay [17] were 0.507 and -0.217 (inactive), respectively.
